Measured values taken from PubChem BioAssay (NCATS).
Inconclusive results are not listed. The source made the active and inactive calls. Calls come from the whole dose curve; as a rule, active = well fitted curve in the direction sought with a large enough effect; inconclusive = small, poorly fitted or top-dose-only effect, or another doubt; inactive = no such curve, though single readings can be large; an effect the other way counts as inactive or inconclusive.

Assays:
[1] = MCF7 Cancer Cell Toxicity qHTS against the NCATS CANVASS Library (AID 1347369)
Procedure, shortened: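 MCF7, 500 cells/well; cpds 11-pt qHTS; 72 hr, 37C/5% CO2; CellTiterGlo ATP luminescence.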

[2] = qHTS for ATAD5 Antagonist screened against the NCATS CANVASS Library (AID 1347370);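 note: HEK293T cells carrying an ATAD5 luciferase reporter co-treated with 10 µM 5-fluorouridine; series mostly up to about 46 µM; nearly all actives have a fitted effect of over 65% in size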
Procedure, shortened: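 HEK293T cells with stably integrated ATAD5-luciferase reporter, 2000/well, 5 h attachment; compounds plus 10 µM 5-fluorouridine, 16 h at 37 °C. Luciferase luminescence read, with CellTiter-Fluor viability read first.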

[3] = J3T Cancer Cell Toxicity qHTS against the NCATS CANVASS Library (AID 1347371);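 note: J3T is a canine glioma cancer cell line seeded at 500 cells per well; series mostly up to about 46 µM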
Procedure, shortened: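 Cells plated at 500 per well, compounds pin-transferred, plates incubated 72 hr at 37C, then CellTiterGlo added and luminescence read to measure ATP content.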

[4] = molecular target: Nuclear receptor subfamily 1 group I member 3 (Homo sapiens) (UniProt Q14994); assay: qHTS for Constitutive Androstane Receptor (CAR) Antagonist screened against the NCATS CANVASS Library (AID 1347372);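 note: cells stimulated with 50 nM CITCO agonist so inhibition reflects antagonism; series mostly up to about 46 µM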
Nuclear receptor subfamily 1 group I member 3 (Homo sapiens), sequence (Q14994 whole entry, looked up): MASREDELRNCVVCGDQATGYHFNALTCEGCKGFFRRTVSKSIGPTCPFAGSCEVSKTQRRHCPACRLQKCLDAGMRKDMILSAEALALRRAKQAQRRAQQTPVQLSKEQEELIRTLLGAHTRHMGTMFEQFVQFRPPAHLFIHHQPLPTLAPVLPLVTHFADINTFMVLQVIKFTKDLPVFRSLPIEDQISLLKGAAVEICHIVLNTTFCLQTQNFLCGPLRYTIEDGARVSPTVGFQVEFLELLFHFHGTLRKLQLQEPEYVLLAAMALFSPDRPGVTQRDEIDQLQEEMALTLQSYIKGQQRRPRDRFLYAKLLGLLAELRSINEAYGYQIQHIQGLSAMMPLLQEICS
Procedure, shortened: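 HepG2 cells stably carrying hCAR and CYP2B6-2.2kb luciferase reporter, 2500 cells/well, compound with 50 nM CITCO agonist for 24hr at 37C. ONE-Glo luminescence measured CAR activity; CellTiter-Fluor read viability.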

[5] = molecular target: Nuclear receptor subfamily 1 group I member 3 (Homo sapiens) (UniProt Q14994); assay: qHTS for Constitutive Androstane Receptor (CAR) Agonist screened against the NCATS CANVASS Library (AID 1347373);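 note: every well also contained 1.5 µM PK11195 alongside the test compound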
Procedure, shortened: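 HepG2-hCAR-CYP2B6 cells, 2500/well, attached 4hr; cpd + PK11195 1.5uM final; 24hr 37C 5% CO2. CellTiter-Fluor viability read, then ONE-Glo luminescence for CAR activation.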

[6] = qHTS for Hypoxia signaling pathway (HIF-1) antagonists against the NCATS CANVASS Library (AID 1347374);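 note: HRE-bla ME-180 cells stimulated with cobalt chloride to stabilize HIF-1alpha; series mostly up to about 38 µM; nearly all actives have a fitted effect of over 60% in size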
Procedure, shortened: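 HRE-bla ME-180 cells in medium with 0.5% dialyzed FBS received compounds (11-point series) plus CoCl2 (60 uM addition stock) for 17 hrs at 37C. Beta-lactamase activity read with CCF4 (405 nm ex, 460/530 nm em); CellTiter-Glo viability measured in same wells.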

[7] = qHTS for Hypoxia signaling pathway (HIF-1) agonists against the NCATS CANVASS Library (AID 1347375)
Procedure, shortened: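 ME-180 HRE-bla reporter cells; 2,000/well, 0.5% dialyzed FBS; cpd added after 5 h, 17 h 37C/5% CO2; CCF4-AM 2 h RT; FRET 460/530 nm; CellTiter-Glo viability same wells, 30 min.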

[8] = 10-beta competent E. coli microbial cell viability qHTS against the NCATS CANVASS Library (AID 1347376); note: series mostly up to about 46 µM
Procedure, shortened: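 E. coli 10-beta, 0.2 OD; cpds 11-pt; o/n 37C, 5% CO2; BacTiter-Glo 20 min RT; luminescence (ATP) = viable cells. Daunomycin ctrl.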

[9] = DH5-alpha competent E. coli microbial cell viability qHTS against the NCATS CANVASS Library (AID 1347377); settings: outcome: dose series up to 46.1 µM unless noted
Procedure, shortened: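 qHTS, 11-pt; E. coli DH5-alpha, 0.2 OD; o/n 37C/5% CO2; BacTiter-Glo, 20 min RT; luminescence.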

[10] = qHTS for H2AX Agonists against the NCATS CANVASS Library (AID 1347378)
Procedure, shortened: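 CHO-K1 cells were plated overnight at 37C, then exposed to compounds (concentration series, 0.76% DMSO final) for 3 hr at 37C. Lysates received Eu-cryptate anti-pH2AX (S139) and d2 anti-H2AX antibodies; after 24 hr at room temperature, TR-FRET 665/620 nm ratio was read.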

[11] = qHTS for Inflammasome Signaling Inhibitors: IL-1-beta AlphaLISA screen against the NCATS CANVASS Library (AID 1347379);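 note: human THP-1 cells primed with LPS then triggered with ATP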
Procedure, shortened: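 THP-1 cells pretreated 1 hr with compound (up to 57.5 uM final), then stimulated with LPS (250 ng/mL final) and ATP (1.25 mM final). Secreted IL-1B measured by AlphaLISA after 16 hr; glyburide as positive control.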

[12] = Inflammasome Signaling qHTS Counterscreen: IL-1-beta AlphaLISA counterscreen against the NCATS CANVASS Library (AID 1347381);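 note: cell-free check with purified IL-1β in medium and no THP-1 cells; series mostly up to about 57 µM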
Procedure, shortened: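 Cell-free interference check: compounds added to medium spiked with 4 pg purified IL-1β. Anti-IL-1β acceptor beads (6 ug/mL) with 0.6 nM biotinylated antibody added for 1 h at RT, then streptavidin donor beads (24 ug/mL) for 30 min in the dark. AlphaLISA read at 680/615 nm.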

[13] = Cytotoxicity qHTS for assessment of Hepg2 cells membrane integrity screened against the NCATS CANVASS Library (AID 1347387)
Procedure, shortened: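 qHTS, 11-pt conc. series, 0.59 nM - 46 uM final; HepG2 2000 cells/well, overnight attachment; 5 hr compound exposure 37C/5% CO2; CytoTox-ONE, 10 min RT; fluorescence ex560/em590 = LDH from damaged membranes.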

[14] = qHTS for Activators of p53 Stress Response Pathway screened against the NCATS CANVASS Library (AID 1347388)
Procedure, shortened: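 p53RE-bla HCT-116 cells (4000/well) were pre-incubated for 5 h, then treated with compound (11 points) for 16 h at 37C. After 2 h with CCF4, the 460/530 nm ratio gave reporter activation; CellTiter-Glo measured viability.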

[15] = qHTS assay for small molecule disruptors of mitochondrial membrane potential screened against the NCATS CANVASS Library (AID 1347389); note: series mostly up to about 46 µM; nearly all actives have a fitted effect of over 60% in size
Procedure, shortened: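 HepG2, 2,000 cells/well, attached overnight; compound 1 hr, 37C, 5% CO2; Mito-MPS dye 30 min, 37C; fluorescence 535 nm (monomer) and 590 nm (aggregate); decreased 590/535 ratio = depolarization.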

[16] = Secretion counterscreen for inhibitors of the SERCaMP assay screened against the NCATS CANVASS Library (AID 1347390);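 note: light from luciferase secreted into medium read as a measure of general secretion; series mostly up to about 77 µM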
Procedure, shortened: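 SH-SY5Y cells expressing constitutively secreted GLuc, 1000 cells/well, attached 4 h at 37C, then exposed to compounds (0.001 - 77 uM, 11-pnt series) for 20 h. Coelenterazine added; luminescence read to flag secretory-pathway interferers.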

[17] = qHTS for activators of Nrf2/ARE signaling pathway screened against the NCATS CANVASS Library (AID 1347391); note: nearly all actives have a fitted effect of over 60% in size
Procedure, shortened: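 Plate ARE-bla HepG2 cells at 2000/well and let them settle 5 h. Pin-transfer compounds in DMSO, incubate 16 h at 37C. Load CCF4 for 2 h at room temperature and read blue/green fluorescence.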

[18] = qHTS for activators of dead-cell proteases activity screened against the NCATS CANVASS Library (AID 1347392);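 note: luminescence from protease leaking out of membrane-damaged cells cleaving impermeant substrate; rising signal means more cytotoxicity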
Procedure, shortened: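 HepG2 cells, 2000/well, attached 18 h at 37C, then exposed to compounds (11-point qHTS) for 5 h. Dead-cell protease release read as luminescence from cell-impermeant AAF-aminoluciferin substrate after 15 min at room temperature.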

[19] = qHTS for inhibitors of ER calcium dysfunction: SERCaMP assay screened against the NCATS CANVASS Library (AID 1347393);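 note: series mostly up to about 77 µM; lower secreted reporter signal means inhibitor of ER calcium depletion; nearly all actives have a fitted effect of over 40% in size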
Procedure, shortened: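 SH-SY5Y GLuc-SERCaMP, 1000 cells/well, 4 h attach; cpd 16 h, 37C/5% CO2; thapsigargin (added as 6x 600 nM) 4 h; coelenterazine; luminescence. Reduced reporter release = ER Ca stabilization.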

[20] = Vero-766 cells viability qHTS against the NCATS CANVASS Library: Counterscreen for Zika virus inhibition assay (AID 1347394); note: series mostly up to about 46 µM; nearly all actives have a fitted effect of over 60% in size
Procedure, shortened: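 Uninfected Vero 766 (African green monkey) cells, 1000/well, attached overnight, then exposed 72 h at 37C to compounds (11-point qHTS). Viability read by CellTiter-Glo luminescence; media-only wells served as 100% inhibition.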

[21] = qHTS for inhibitors of Wild type Zika virus screened against the NCATS CANVASS Library (AID 1347396);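 note: ATP luminescence of surviving cells so rescue from viral cell killing; series mostly up to about 46 µM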
Procedure, shortened: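 Using ATP-based luminescence (CellTiter Glo), this screen scores rescue of Vero 766 cells from wild-type Zika killing at 72 h post-infection. Compounds are tested in a concentration series.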

[22] = Viability qHTS for inhibitors of the SERCaMP assay screened against the NCATS CANVASS Library (AID 1347400); note: series mostly up to about 92 µM; nearly all actives have a fitted effect of over 70% in size
Procedure, shortened: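 SH-SY5Y SERCaMP MJH297 cells, 1000/well; 4 h settle, 37C/5% CO2; pin-transferred cpds; 48 h; CellTiter-Glo lum. Pos ctrl bortezomib 0.0001 - 4.6 uM.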

[23] = Redox Reaction Profiling qHTS: Assay Interference Panel against the NCATS CANVASS Library (AID 1347401)
Procedure, shortened: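 Compounds in 11-point series incubated with 5 uM resazurin and 200 uM DTT in 50 mM HEPES pH 7.3, 50 mM NaCl. Resorufin fluorescence (Ex 525/Em 598) read before and after 15 min in the dark.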

Measured: Potency

C[C@@H]1O[C@@H](O[C@@H]2[C@@H](O)[C@H](O[C@@H]3[C@@H](O)[C@@H](O)C(O[C@H]4[C@H](OC(=O)[C@]56CCC(C)(C)C[C@H]5C5=CCC7[C@@]8(C)C[C@H](O)[C@H](O[C@@H]9C[C@H](CO)[C@@H](O)[C@H](O)[C@H]9O)[C@@](C)(CO)C8[C@H](O)C[C@@]7(C)[C@]5(C)CC6)OC[C@H](O)[C@@H]4O)O[C@H]3C)OC[C@H]2O)[C@H](O)[C@H](O)[C@H]1O (stereo partly drawn)
inactive: all assays above
